Peg3 prom inh: Peg3 promoter activity inhibition; 360,000 compounds, 1.7% hits; inhibition, % at 20 µM; AID 588405; HeLa PEG-Prom luciferase reporter, luminescence, overnight;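 active means inhibition of at least 50% at 20 µM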
CF NFkB inh: inhibitors of cystic fibrosis induced NF-kB; KKLEB NF-kB-GFP reporter, PAF-induced, GFP fluorescence overnight; inhibition, % at 5 µM; 360,000 compounds, 0.86% hits;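 active means at least 50% inhibition at 5 µM, scaled per plate between neutral and stimulator controls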;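 further: PAF is a Pseudomonas aeruginosa culture filtrate used as stimulus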
HIF-2a block: blocks HIF-2a reporter activity; inhibition, % at 18.8 µM; AID 624352; 360,000 compounds, 0.72% hits; 786-0 RCC cells HIF-2a reporter, luciferase luminescence, overnight;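 active means inhibition of the luminescence signal of 40% or more relative to plate controls, in a single-dose primary screen at 18.75 µM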
TROY NFkB inh: blocks TROY-dependent signaling in reporter cells. Q293 LMP1-TROYcd NF-kB luciferase reporter, 4 h. inhibition, % at 10 µM. 360,000 compounds, 0.98% hits. AID 1347056;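 active means compounds whose plate-normalised and pattern-corrected inhibition of the luciferase reporter signal at the single screening dose is 50% or more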
TWEAK Fn14 block: TWEAK-Fn14 signaling inhibition | TWEAK-stimulated Fn14 reporter cells, luciferase luminescence, 8 h | inhibition, % at 10 µM | 360,000 compounds, 2% hits | AID 1159606; in the data active means inhibition above about 50%
KKLEB tox: reduces viability of KKLEB cystic fibrosis airway cells; activity change (cytotoxicity), % at 5 µM; 360,000 compounds, 0.36% hits; AID 602141; KKLEB CF airway cells viability, ATPlite luminescence, overnight; hits give low values; cells stimulated with P. aeruginosa culture filtrate;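 active means corrected activity change at or below -50% at 5 µM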
Mdm2-MdmX confirm: Mdm2/MdmX (human) interaction inhibition, confirmed; shares compounds with HIF-2a block; SaOS-2 split-luciferase Mdm2/MdmX complementation, luminescence; inhibition, % at 8 µM; 740 compounds, 99% hits;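 active means mean inhibition of the luminescence signal across two replicates at or above 26 percent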
Target sequence (O15151 whole entry, looked up): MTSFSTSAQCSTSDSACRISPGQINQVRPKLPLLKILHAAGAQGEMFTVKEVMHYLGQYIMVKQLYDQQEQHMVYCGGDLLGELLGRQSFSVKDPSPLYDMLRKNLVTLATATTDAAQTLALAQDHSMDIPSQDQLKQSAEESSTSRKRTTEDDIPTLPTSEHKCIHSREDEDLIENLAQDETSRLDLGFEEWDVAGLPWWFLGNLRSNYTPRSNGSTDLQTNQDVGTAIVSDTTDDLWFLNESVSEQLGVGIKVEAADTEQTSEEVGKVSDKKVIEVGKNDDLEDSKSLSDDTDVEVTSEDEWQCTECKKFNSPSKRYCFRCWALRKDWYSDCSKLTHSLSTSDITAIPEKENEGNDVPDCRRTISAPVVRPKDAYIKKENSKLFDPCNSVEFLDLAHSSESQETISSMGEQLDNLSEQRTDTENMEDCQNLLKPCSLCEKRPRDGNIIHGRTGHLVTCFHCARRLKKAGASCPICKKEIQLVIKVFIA
Target sequence (Q00987 whole entry, looked up): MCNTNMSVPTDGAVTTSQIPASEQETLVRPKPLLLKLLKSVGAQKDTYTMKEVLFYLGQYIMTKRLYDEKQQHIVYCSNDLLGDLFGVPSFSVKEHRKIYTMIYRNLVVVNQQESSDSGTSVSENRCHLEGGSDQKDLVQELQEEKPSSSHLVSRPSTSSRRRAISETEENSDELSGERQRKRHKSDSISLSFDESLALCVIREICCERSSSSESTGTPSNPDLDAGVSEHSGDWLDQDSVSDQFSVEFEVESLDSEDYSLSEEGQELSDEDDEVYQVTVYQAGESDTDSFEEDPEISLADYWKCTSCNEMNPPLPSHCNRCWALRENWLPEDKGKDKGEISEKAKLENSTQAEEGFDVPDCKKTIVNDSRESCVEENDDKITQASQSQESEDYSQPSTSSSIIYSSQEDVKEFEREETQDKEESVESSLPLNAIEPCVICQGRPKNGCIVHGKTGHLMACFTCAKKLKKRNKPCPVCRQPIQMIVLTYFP
HIF-2a inh conf: HIF-2a inhibition, single concentration confirmation; shares compounds with HIF-2a block; 786-0 RCC cells, HIF-2a luciferase reporter luminescence, overnight; inhibition, % at 18.8 µM; 1,800 compounds, 56% hits; AID 651580;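 active means mean inhibition across four replicates of at least 40 percent at the single tested concentration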
HIF-1a counter: HIF-1a inhibition counter-screen for HIF-2a hits; shares compounds with HIF-2a block; MiaPaCa-2 HIF-1a luciferase reporter, desferoxamine, overnight; inhibition, % at 18.8 µM; 1,800 compounds, 72% hits; AID 651589;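 active means mean inhibition of the reporter signal across four replicates at the single tested dose of 50% or more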
Hits are given with their value. Shown are actives, neighbours in structure and some others; about 4% of the full set was active somewhere.

`CCCCc1ccc(-c2nc(-c3ccncc3)no2)cc1` gave Peg3 prom inh inactive, CF NFkB inh inactive, HIF-2a block inactive, TROY NFkB inh inactive, TWEAK Fn14 block inactive and KKLEB tox inactive.
`CC(C)N1C(=O)/C(=C/c2nc3ccccc3c(=O)n2-c2ccccc2)c2ccccc21` gave Peg3 prom inh inactive, CF NFkB inh inactive, HIF-2a block 63.8, TROY NFkB inh inactive, TWEAK Fn14 block inactive, KKLEB tox inactive, HIF-2a inh conf 58.9 and HIF-1a counter 101.7.
`COc1ccc2oc(C(=O)N3CCN(C(c4ccccc4)c4ccccc4)CC3)c(C)c2c1` gave Peg3 prom inh inactive, CF NFkB inh inactive, HIF-2a block inactive, TROY NFkB inh inactive, TWEAK Fn14 block inactive and KKLEB tox inactive.
For Cc1ccc(NC(=S)NNc2ncc(C(F)(F)F)cc2Cl)cc1 the results were Peg3 prom inh inactive, CF NFkB inh inactive, HIF-2a block 69, TROY NFkB inh inactive, TWEAK Fn14 block inactive, KKLEB tox inactive, HIF-2a inh conf 82 and HIF-1a counter inactive.
Screening CCS(=O)(=O)Nc1cccc(-c2nc3cccnc3s2)c1 returned Peg3 prom inh inactive, CF NFkB inh inactive, HIF-2a block inactive, TROY NFkB inh inactive, TWEAK Fn14 block inactive and KKLEB tox inactive.
`O=C(COC(=O)CN1C(=O)C2CCCCC2C1=O)Nc1cc(F)ccc1F` (centres undefined) gave Peg3 prom inh inactive, CF NFkB inh inactive, HIF-2a block inactive, TROY NFkB inh inactive, TWEAK Fn14 block inactive and KKLEB tox inactive.
For CCOc1ccc(-c2cccc(NC(=O)c3cccs3)c2)nn1 the results were Peg3 prom inh inactive, CF NFkB inh inactive, HIF-2a block inactive, TROY NFkB inh inactive, TWEAK Fn14 block inactive and KKLEB tox inactive.
Cn1c(=O)c2cc(NC(=S)NCc3ccccc3F)ccc2n1C was read as Peg3 prom inh inactive, CF NFkB inh inactive, HIF-2a block inactive, TROY NFkB inh inactive, TWEAK Fn14 block inactive and KKLEB tox inactive.
`CC1CCCN(CCCNC(=O)c2ccc3c(c2)N(Cc2ccc(F)cc2)C(=O)c2ccccc2S3=O)C1` (centres undefined) gave Peg3 prom inh inactive, CF NFkB inh inactive, HIF-2a block inactive, TROY NFkB inh inactive, TWEAK Fn14 block inactive and KKLEB tox inactive.
Screening Cc1csc(NC(=O)CCc2c(C)nc3cc(-c4ccc(Cl)cc4)nn3c2C)n1 returned Peg3 prom inh inactive, CF NFkB inh inactive, HIF-2a block 81.0, TROY NFkB inh inactive, TWEAK Fn14 block 62.3, KKLEB tox inactive, HIF-2a inh conf 92.1 and HIF-1a counter 54.5.
`CC(=O)c1c(C)[nH]c(C(=O)OCC(=O)Nc2cccc(S(=O)(=O)N(C)C)c2)c1C` gave Peg3 prom inh inactive, CF NFkB inh inactive, HIF-2a block inactive, TROY NFkB inh inactive, TWEAK Fn14 block inactive and KKLEB tox inactive.
`O=C(NC(NC(=S)Nc1ccccc1)C(Cl)(Cl)Cl)c1cccc(Cl)c1` (centres undefined) gave Peg3 prom inh inactive, CF NFkB inh inactive, HIF-2a block 47.4, TROY NFkB inh inactive, TWEAK Fn14 block 75.0, KKLEB tox inactive, HIF-2a inh conf inactive and HIF-1a counter 101.8.
For CCN1CCN(c2ccc(S(=O)(=O)N3CCCCC3)cc2NC(=O)/C=C/c2ccc([N+](=O)[O-])cc2)CC1 the results were Peg3 prom inh 76, CF NFkB inh inactive, HIF-2a block 87, TROY NFkB inh inactive, TWEAK Fn14 block inactive, KKLEB tox inactive, HIF-2a inh conf inactive and HIF-1a counter 101.
`Cn1c(=S)n(C)c2ccccc21` gave Peg3 prom inh inactive, CF NFkB inh inactive, HIF-2a block 55.3, TROY NFkB inh inactive, TWEAK Fn14 block inactive, KKLEB tox inactive, HIF-2a inh conf inactive and HIF-1a counter inactive.

Screens as filed in PubChem.
